Inconclusive results are not listed. Activity calls are given as the source filed them. Calls come from the whole dose curve; as a rule, active = well fitted curve in the direction sought with a large enough effect; inconclusive = small, poorly fitted or top-dose-only effect, or another doubt; inactive = no such curve, though single readings can be large; an effect the other way counts as inactive or inconclusive.
Columns and labels:
KB-3-1 = assay: Cytotoxic Profiling of Annotated Libraries Using Quantitative High-Throughput Screening (AID 1296008); details: Five cell lines viability, CellTiter-Glo ATP luminescence, 48-72 h; max response: hits give low values; note: nearly all actives have a fitted effect of over 60% in size
How it was run: (§1)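 Compounds were pin-transferred onto cells and incubated 48 or 72 hr at 37 degree Celsius, 95% humidity. CellTiter-Glo was added, plates sat 10 min at room temperature, then ATP-coupled luminescence was imaged as the viability read-out.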

MCC-13 = assay: qHTS assay to identify novel small-molecules to repurpose for Merkel cell carcinoma treatment (AID 1296009); details: MCC and control cell lines, CellTiter-Glo viability, 72 h; series mostly up to 46 µM; note: nearly all actives have a fitted effect of over 60% in size; note: potency is the fitted concentration of half-maximal effect
How it was run: (§2)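 Cells exposed to NPC (8-point) and MIPE (11-point) compound dilutions for 72 hr at 37 degree celsius; viability read by CellTiter-Glo luminescence, normalized to no-cell and DMSO in-plate controls.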

MCC-26 = assay: as above; details: MCC and control cell lines, CellTiter-Glo viability, 72 h; series mostly up to 46 µM
How it was run: as §2

MKL-1 = assay: as above; details: MCC and control cell lines, CellTiter-Glo viability, 72 h; series mostly up to 46 µM
How it was run: as §2

WaGa = assay: as above; details: MCC and control cell lines, CellTiter-Glo viability, 72 h; series mostly up to 46 µM
How it was run: as §2

C33A = assay: Primary qHTS to identify gynecologic anti-cancer compounds using libraries of approved drugs and bioactive compounds (AID 1345084); details: Gynecologic cancer cell panel viability, ATPlite luminescence, 48 h; series mostly up to 57.5 µM; note: nearly all actives have a fitted effect of over 55% in size; note: potency is the fitted concentration of half-maximal effect
How it was run: (§3)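 Cells, 1,000 per well, plated 16 h, then exposed 48 h at 37 C to compounds. Viability by ATPlite luminescence after 15 min at room temperature.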

CASKI = assay: as above; details: Gynecologic cancer cell panel viability, ATPlite luminescence, 48 h; series mostly up to 57.5 µM
How it was run: as §3

Hek293T = assay: as above; details: Gynecologic cancer cell panel viability, ATPlite luminescence, 48 h, control line for the selectivity index; series mostly up to 57.5 µM
How it was run: as §3

JEG-3 = assay: as above; details: Gynecologic cancer cell panel viability, ATPlite luminescence, 48 h; series mostly up to 57.5 µM
How it was run: as §3

OV90 = assay: as above; details: Gynecologic cancer cell panel viability, ATPlite luminescence, 48 h; series mostly up to 57.5 µM
How it was run: as §3

PA-1 = assay: as above; details: Gynecologic cancer cell panel viability, ATPlite luminescence, 48 h; series mostly up to 57.5 µM
How it was run: as §3

NIH3T3 [1] = assay: Cytotoxic Profiling of Annotated Libraries Using Quantitative High-Throughput Screening (AID 1296008); details: Five cell lines viability, CellTiter-Glo ATP luminescence, 48-72 h; max response: hits give low values; note: nearly all actives have a fitted effect of over 60% in size
How it was run: as §1

HACAT = assay: qHTS assay to identify novel small-molecules to repurpose for Merkel cell carcinoma treatment (AID 1296009); details: MCC and control cell lines, CellTiter-Glo viability, 72 h; at 44.8 µM (top of the series) unless noted; note: nearly all actives have a fitted effect of over 60% in size; note: potency is the fitted concentration of half-maximal effect
How it was run: as §2

MKL-2 = assay: as above; details: MCC and control cell lines, CellTiter-Glo viability, 72 h; series mostly up to 46 µM
How it was run: as §2

CAOV3 = assay: Primary qHTS to identify gynecologic anti-cancer compounds using libraries of approved drugs and bioactive compounds (AID 1345084); details: Gynecologic cancer cell panel viability, ATPlite luminescence, 48 h; series mostly up to 57.5 µM; note: nearly all actives have a fitted effect of over 55% in size; note: potency is the fitted concentration of half-maximal effect
How it was run: as §3

Es-2 = assay: as above; details: Gynecologic cancer cell panel viability, ATPlite luminescence, 48 h; series mostly up to 57.5 µM
How it was run: as §3

HeLa = assay: as above; details: Gynecologic cancer cell panel viability, ATPlite luminescence, 48 h; series mostly up to 57.5 µM
How it was run: as §3

NIH3T3 [2] = assay: qHTS assay to identify novel small-molecules to repurpose for Merkel cell carcinoma treatment (AID 1296009); details: MCC and control cell lines, CellTiter-Glo viability, 72 h; at 44.8 µM (top of the series); note: nearly all actives have a fitted effect of over 60% in size; note: potency is the fitted concentration of half-maximal effect
How it was run: as §2

UISO = assay: as above; details: MCC and control cell lines, CellTiter-Glo viability, 72 h; series mostly up to 46 µM
How it was run: as §2
% is set by controls: 0 for no effect and ±100 for the full control effect.

CCO[C@@H]1O[C@H](C(COCc2ccccc2)OCc2ccccc2)[C@H](OCc2ccccc2)[C@H]1O (some centres not stated)
inactive: max response (KB-3-1) -15.4% | Potency (MCC-13) | Potency (MCC-26) | Potency (MKL-1) | Potency (C33A) | Potency (CASKI) | Potency (Hek293T) | Potency (JEG-3) | Potency (OV90) | Potency (PA-1)
active: Potency (WaGa) 26.6 µM

Cc1cc(NS(=O)(=O)c2ccc(N)cc2)nc(C)n1
inactive: max response (NIH3T3 [1]) 4.17% | outcome (HACAT) | Potency (MCC-13) | Potency (MKL-1) | Potency (MKL-2) | Potency (WaGa) | Potency (C33A) | Potency (CAOV3) | Potency (CASKI) | Potency (Es-2) | Potency (HeLa) | Potency (Hek293T) | Potency (JEG-3) | Potency (OV90) | Potency (PA-1)

CN1CCC(OC(c2ccccc2)c2ccccc2)CC1
inactive: outcome (NIH3T3 [1]) | Potency (MCC-13) | Potency (MKL-1) | Potency (MKL-2) | outcome (NIH3T3 [2]) | Potency (UISO) | Potency (WaGa) | Potency (C33A) | Potency (CAOV3) | Potency (CASKI) | Potency (Es-2) | Potency (HeLa) | Potency (Hek293T) | Potency (JEG-3) | Potency (PA-1)

CCCCNc1ccc(C(=O)OCCOCCOCCOCCOCCOCCOCCOCCOCCOC)cc1
inactive: max response (NIH3T3 [1]) -8.1% | Potency (MCC-13) | Potency (MKL-1) | Potency (MKL-2) | Potency (C33A) | Potency (CAOV3) | Potency (CASKI) | Potency (HeLa) | Potency (JEG-3)

COc1ccc2c(c1)c1c3n2CCN(C)C3=NCC1
inactive: max response (NIH3T3 [1]) 0.478% | Potency (MCC-13) | Potency (MCC-26) | Potency (MKL-1) | Potency (MKL-2) | Potency (UISO) | Potency (WaGa) | Potency (C33A) | Potency (CAOV3) | Potency (CASKI) | Potency (Es-2) | Potency (HeLa) | Potency (Hek293T) | Potency (JEG-3) | Potency (OV90) | Potency (PA-1)

Cc1ccc2c(Br)cc(Br)c(O)c2n1
active: Potency (MCC-13) 16.8 µM | Potency (MKL-2) 5.96 µM | Potency (WaGa) 9.44 µM | Potency (C33A) 20 µM | Potency (PA-1) 10 µM
inactive: Potency (HeLa)

CCCCCCCCCCCCCCC[C@H](O)[C@@H](N)CO
inactive: max response (NIH3T3 [1]) -9.49% | Potency (MCC-13) | Potency (MCC-26) | Potency (MKL-1) | Potency (MKL-2) | Potency (UISO) | Potency (WaGa) | Potency (C33A) | Potency (CAOV3) | Potency (CASKI) | Potency (Es-2) | Potency (HeLa) | Potency (Hek293T) | Potency (JEG-3) | Potency (OV90) | Potency (PA-1)

CCN(CC)CCNC(=O)COc1ccc(OC)cc1
inactive: max response (NIH3T3 [1]) -6.7% | Potency (MCC-13) | Potency (MKL-1) | Potency (MKL-2) | Potency (UISO) | Potency (WaGa) | Potency (C33A) | Potency (CASKI) | Potency (Es-2) | Potency (HeLa) | Potency (Hek293T) | Potency (JEG-3) | Potency (OV90) | Potency (PA-1)

Oc1c(Cl)cc(Cl)c(Cl)c1Cc1c(O)c(Cl)cc(Cl)c1Cl
active: Potency (UISO) 11.9 µM | Potency (WaGa) 23.7 µM | Potency (Hek293T) 8.91 µM | Potency (OV90) 10 µM | Potency (PA-1) 11.2 µM
inactive: Potency (MCC-26) | Potency (CAOV3) | Potency (CASKI)

CO[C@H]1C=CO[C@@]2(C)Oc3c(C)c(O)c4c(O)c(c(/C=N/N5CCN(C)CC5)c(O)c4c3C2=O)NC(=O)/C(C)=C\C=C[C@H](C)[C@H](O)[C@@H](C)[C@@H](O)[C@@H](C)[C@H](OC(C)=O)[C@@H]1C
inactive: max response (NIH3T3 [1]) -0.808% | Potency (MCC-13) | Potency (MCC-26) | Potency (C33A) | Potency (CAOV3) | Potency (CASKI) | Potency (Es-2) | Potency (HeLa) | Potency (Hek293T) | Potency (JEG-3) | Potency (OV90) | Potency (PA-1)
active: Potency (MKL-1) 21.1 µM

C[C@H]1O[C@@H](O[C@H]2CC[C@@]3(C)[C@H](CC[C@@H]4[C@@H]3C[C@@H](O)[C@]3(C)[C@@H](C5=CC(=O)OC5)CC[C@]43O)C2)C[C@H](O)[C@@H]1O[C@H]1C[C@H](O)[C@H](O[C@H]2C[C@H](O)[C@H](O[C@@H]3O[C@H](CO)[C@@H](O)[C@H](O)[C@H]3O)[C@@H](C)O2)[C@@H](C)O1
active: Potency (MCC-13) 0.335 µM | Potency (MCC-26) 0.668 µM | Potency (MKL-1) 0.531 µM | Potency (MKL-2) 0.299 µM | Potency (UISO) 0.299 µM | Potency (C33A) 0.282 µM | Potency (CAOV3) 0.501 µM | Potency (CASKI) 1.58 µM | Potency (Es-2) 0.447 µM | Potency (HeLa) 0.355 µM | Potency (Hek293T) 0.355 µM | Potency (OV90) 1.58 µM | Potency (PA-1) 0.316 µM

C#C[C@]1(OC(C)=O)CC[C@H]2[C@@H]3CCC4=C/C(=N/O)CC[C@@H]4[C@H]3CC[C@@]21CC
inactive: max response (NIH3T3 [1]) 2.39% | Potency (MCC-13) | Potency (C33A) | Potency (CASKI) | Potency (Es-2) | Potency (Hek293T) | Potency (JEG-3) | Potency (OV90) | Potency (PA-1)
active: Potency (UISO) 29.9 µM | Potency (HeLa) 4.47 µM
